Source: PubChem
FGF22 binding – binders of recombinant human FGF22 by thermal shift; Q9HCT0; SYPRO orange fluorescence; percent of sucrose octasulfate shift, DMSO zero; 340,000 tested, 1.5% active; AID 651658; activity (Tm shift, normalised), % at 9.99 µM;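 active = mean Tm shift, scaled 0 neutral to 100 positive control, at about 1.3% or above, every replicate too, limit read from the data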
Target sequence (Q9HCT0 whole entry, looked up): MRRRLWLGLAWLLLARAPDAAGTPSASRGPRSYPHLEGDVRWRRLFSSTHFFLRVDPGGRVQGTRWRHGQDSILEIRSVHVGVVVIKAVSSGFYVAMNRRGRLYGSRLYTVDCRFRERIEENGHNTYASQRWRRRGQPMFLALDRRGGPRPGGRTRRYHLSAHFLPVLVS
DENV2 CPE – DENV2-induced cell death inhibition; DENV2-infected cells, cytopathic effect rescue, plate reader; CPE inhibition, % at 9.99 µM; 350,000 tested, 1.7% active; AID 651640; in the data active = CPE inhibition above about 20%, passing the limit was not always enough; tested in BHK-21 cells
AF4-AF9 inh – inhibitors of human MLL-AF4/AF9 interaction; 350,000 tested, 0.47% active; AID 651704; P42568; AlphaScreen, biotin-AF4 peptide binding to FLAG-AF9; inhibition, % at 10 µM;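 active = every replicate reaching a set inhibition limit, whatever the replicate mean, cut at about 25% in these data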
ERAP1 inh – ERAP1 (human) enzyme inhibition; recombinant ERAP1, Leu-AMC fluorescence, 60 min; inhibition, % at 10.7 µM; 340,000 tested, 0.15% active; AID 652197;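 active = mean replicate inhibition of at least 30%, or all replicates individually reaching that 30% level; inactive = mean below 30% and not every replicate reaching it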
RAD52 anneal inh – RAD52 (human) annealing inhibition; P43351; recombinant RAD52 DNA annealing, FRET fluorescence; inhibition, % at 18.7 µM; 360,000 tested, 0.46% active; AID 651710;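 active = every replicate showing at least 50% inhibition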
Target sequence (P43351 whole entry, looked up): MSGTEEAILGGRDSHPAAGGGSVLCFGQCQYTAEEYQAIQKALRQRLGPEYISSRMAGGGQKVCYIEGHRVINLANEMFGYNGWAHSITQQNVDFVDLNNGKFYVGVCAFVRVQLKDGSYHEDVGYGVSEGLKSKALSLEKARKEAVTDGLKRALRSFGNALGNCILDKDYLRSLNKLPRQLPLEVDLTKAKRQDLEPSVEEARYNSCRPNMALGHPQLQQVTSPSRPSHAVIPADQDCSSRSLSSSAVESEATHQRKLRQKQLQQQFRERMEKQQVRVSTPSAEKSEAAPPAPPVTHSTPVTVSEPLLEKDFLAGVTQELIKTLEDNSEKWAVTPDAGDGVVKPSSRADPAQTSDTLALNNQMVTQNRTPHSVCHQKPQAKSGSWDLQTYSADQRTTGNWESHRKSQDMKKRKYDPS
A number is an active result; 0 = inactive; ? = inconclusive; - = no result shown; ! = a repeat was not active. This is a sample that favours compounds with a hit; in the whole collection about 4% have one here.

SMILES | FGF22 binding | DENV2 CPE | AF4-AF9 inh | ERAP1 inh | RAD52 anneal inh
C[C@@H]1CN([C@@H](C)CO)C(=O)c2cc(NC(=O)Nc3ccc(C(F)(F)F)cc3)ccc2O[C@@H](C)CCCCO[C@@H]1CN(C)C(=O)NC1CCCCC1 | 0 | 60 | 0 | 0 | 0
C[C@@H]1CCCCO[C@H](CN(C)C(=O)c2ccccc2)[C@@H](C)CN([C@@H](C)CO)C(=O)c2cc(N(C)C)ccc2O1 | - | 0 | 0 | 0 | 0
Cc1cc(=O)oc2cc(OCCSCCN3CCCC3)ccc12 | 0 | 36.5 | 0 | 0 | 0
COC(=O)c1c(-c2ccc(SC)cc2)sc2ccccc12 | 0 | 74.3 | 0 | 0 | 0
Nc1ccccc1C#Cc1ccccc1 | 0 | 110 | 0 | 0 | 0
O=C(NCC1CCCO1)c1ccccc1OCc1ccc(Cl)cc1 (stereo not given) | - | 64.6 | 0 | 0 | 0
COCCNC(=S)N=Nc1c(O)[nH]c2c(C)cc(C)cc12 | 43.5 | 0 | 0 | 0 | 0
COC(=O)C1=C(C)N(CCCC(=O)O)C(=O)NC1c1ccc([N+](=O)[O-])cc1 (stereo not given) | 0 | 0 | 0 | 0 | 0
CCc1ccc(N(CC(=O)Nc2ccccc2C(=O)N2CCCC2)S(C)(=O)=O)cc1 | 0 | 0 | 0 | 0 | 0
CCCNC(=O)[C@@H]1N[C@@H]2c3ccc(-c4cccc(F)c4)c(=O)n3C[C@@H]2[C@H]1CO | - | - | 0 | - | -
COc1ccc(NC(=O)Nc2ccc3c(c2)[C@@H]2C[C@@H](CC(=O)N4CCN(C)CC4)O[C@@H](CO)[C@@H]2O3)cc1 | 0 | 0 | 0 | 0 | 0
CCc1c(C)[nH]c(C(=O)OCc2ccccc2)c1C | 42.9 | 0 | 0 | 0 | 0
COCC(=O)N1[C@@H](CO)[C@@H](c2ccc(-c3cccc(F)c3)cc2)C12CN(C(=O)C1CC1)C2 | 0 | 0 | 0 | - | 0
COc1cc(/C=C/C(=O)OCC(=O)NCCCc2ccccc2)cc(OC)c1OC | 0 | 0 | 0 | 0 | 0
C[C@@H]1CN([C@@H](C)CO)C(=O)c2cc(C#Cc3ccccn3)cnc2O[C@@H]1CN(C)Cc1ccncc1 | 0 | 0 | 0 | 0 | 0
CC(=O)N(C)C[C@@H]1Oc2cc(C3=CCCC3)ccc2S(=O)(=O)N([C@@H](C)CO)C[C@@H]1C | 0 | 0 | 0 | 0 | 0
CN(C)CCCN1c2ccccc2Sc2ccc(C(F)(F)F)cc21 | 0 | 0 | 0 | 0 | 0
C[C@H](CO)N1C[C@H](C)[C@@H](CN(C)S(=O)(=O)c2cccc(F)c2)OCc2cn(nn2)CCCC1=O | 0 | 55! | 0 | 0 | 0
O=C(Cc1cccc(NC(=O)C2CCCN(C(=O)C3CCCC3)C2)c1)Nc1ccc(C(=O)N2CCOCC2)cc1 (stereo not given) | 0 | 27.4 | 0 | 0 | 0
Cc1ccc(NC(=O)CN2C(=O)N/C(=C/c3cc(C)n(-c4cccc(C(=O)O)c4)c3C)C2=O)cc1 | 43.6 | 0 | 0 | 0 | 0
C[C@H](O)C#Cc1ccc2c(c1)O[C@@H](CN(C)C(=O)CN(C)C)[C@H](C)CN([C@H](C)CO)S2(=O)=O | 0 | ? | 0 | 0 | 0
C[C@@H]1CCCCO[C@H](CN(C)C)[C@H](C)CN([C@H](C)CO)C(=O)c2cc(NC(=O)Nc3ccc(C(F)(F)F)cc3)ccc2O1 | - | 0 | 0 | 0 | 0
CC#CC[N+](C)(C)CCCCCCCCCCCC | 0 | 0 | 0 | 42 | 0
O=C(O)C[C@@H]1CC[C@@H](NC(=O)Nc2cc(F)ccc2F)[C@@H](CO)O1 | - | 0 | - | - | -
C=CCON/C(CCC)=C1\C(=O)C(C(=O)OC)C(C)(C)CC1=NC (stereo not given) | 44.1 | 0 | 0 | 0 | 0
SMILES | FGF22 binding | DENV2 CPE | AF4-AF9 inh | ERAP1 inh | RAD52 anneal inh
Cc1cccc(C)c1NS(=O)(=O)c1ccc(OCCNS(C)(=O)=O)cc1 | 43.4 | 0 | 0 | 0 | 0
COCCN1C(=O)CN(S(C)(=O)=O)CC1(C)C(=O)Nc1ccc2c(c1)OCCO2 (stereo not given) | 0 | 33.2 | - | 0 | 0
COc1ccc(N(C(=O)CCl)C(C(=O)NCCc2ccccc2)c2cccs2)cc1 (stereo not given) | 43 | 0 | 0 | 0 | 0
CO[C@H]1CN(C)C(=O)c2cc(NC(=O)C3CCC3)ccc2OC[C@H](C)N(C)C[C@@H]1C | 0 | 72.8 | 0 | - | 0
C[C@H]1CN([C@@H](C)CO)S(=O)(=O)c2ccc(C#CCN(C)C)cc2O[C@@H]1CN(C)C(=O)C1CCC1 | 0 | 27 | 0 | 0 | 0
Cc1ccc(NC(=O)COC(=O)Cn2cnc3c2c(=O)n(C)c(=O)n3C)cc1Cl | 0 | 0 | 0 | 0 | 0
COc1cccc(C(NC(C)=O)c2ccc3cccnc3c2O)c1 (stereo not given) | 0 | 0 | 26 | 0 | 0
C[C@@H]1CN([C@@H](C)CO)C(=O)c2cc(NC(=O)CCC(F)(F)F)ccc2O[C@@H](C)CCCCO[C@@H]1CN(C)C(=O)Nc1ccc(F)cc1 | 0 | ? | 0 | 0 | 0
C[C@H]1CN([C@@H](C)CO)S(=O)(=O)c2ccc(C#CC3CC3)cc2O[C@H]1CN(C)C(=O)c1ccncc1 | 0 | 0 | 0 | 0 | 0
CO[C@H]1CN(C)C(=O)c2ccc(NS(=O)(=O)c3cccc(F)c3)cc2OC[C@H](C)NC[C@@H]1C | 0 | 0 | 0 | 0 | 0
C[C@@H]1CCCCO[C@H](CN(C)C(=O)Nc2ccccc2)[C@H](C)CN([C@H](C)CO)C(=O)c2cc(NS(=O)(=O)c3cccs3)ccc2O1 | 0 | 0 | 0 | 0 | 0
CCOc1ccc(OCCCC(=O)N2CCN(S(=O)(=O)c3ccc(Cl)cc3)CC2)cc1 | 0 | 0 | 0 | 32.1 | 0
Cc1noc(C)c1S(=O)(=O)N(C)C[C@@H]1Oc2ccc(NS(=O)(=O)c3cccs3)cc2CC(=O)N([C@@H](C)CO)C[C@H]1C | 0 | 0 | 25.6 | 0 | 0
COc1ccc(S(=O)(=O)N[C@H]2C=C[C@@H](CC(=O)NCCc3ccccc3)O[C@@H]2CO)cc1 | 0 | 24 | 0 | 0 | 0
O=C1CC(c2ccccc2)CC(O)=C1C=Nc1ccccc1 (stereo not given) | 43.8 | 0 | 0 | 0 | 0
COC(=O)c1ccc(CN2CC(=O)N3[C@H](C2)[C@@H](c2ccc(Br)cc2)[C@@H]3CO)cc1 | 0 | 0 | 0 | 0 | 0
CCNC(=O)Nc1ccc2c(c1)C(=O)N(C)[C@@H]1CC[C@H](CC(=O)NCc3ccc(F)cc3)O[C@H]1CO2 | 0 | 55 | 0 | 0 | 0
CCOCCCNC(=O)Cn1nc(-c2ccc(OC)c(OC)c2)ccc1=O | 0 | 0 | 0 | 0 | 0
O=C(OCC(=O)c1c[nH]c2ccccc12)c1ccc([N+](=O)[O-])s1 | 0 | 0 | 0 | 0 | 0
COc1ccc2[nH]c(C)c(CCNC(=S)Nc3ccccc3OC)c2c1 | 43.4 | 0 | 0 | 0 | 0
COc1ccccc1C#Cc1cnc2c(c1)C(=O)N([C@@H](C)CO)C[C@H](C)[C@@H](CN(C)C)O2 | 0 | 0 | 0 | 0 | 0
CCCNC(=O)N1[C@H](CO)[C@H](c2ccccc2)[C@@H]1CNC(=O)c1ccccc1 | 0 | 33.3 | 0 | 0 | 0
C[C@@H]1CCCCO[C@@H](CN(C)Cc2ccc3c(c2)OCO3)[C@@H](C)CN([C@H](C)CO)C(=O)c2cc(NC(=O)Nc3ccc4c(c3)OCO4)ccc2O1 | 0 | 0 | 0 | 0 | 0
O=C(OCC1OC(n2ccc(=O)[nH]c2=O)C2OC12)c1ccccc1 (stereo not given) | 43 | 0 | 0 | 0 | 0
Cc1ncc([N+](=O)[O-])n1CCOC(=O)Nc1ccc([N+](=O)[O-])cc1 | 43.1 | 0 | 0 | 0 | 0
COc1ccc(S(=O)(=O)N2C[C@H](O)COC[C@H]3O[C@H](CC(=O)NCc4ccc(Cl)c(Cl)c4)CC[C@@H]32)cc1 | 0 | 0 | 0 | 0 | 0
